Source: PubChem BioAssay
Compounds with a hit are over-represented: about 8% of the library has one in this group of screens.
Lassa entry inh – blocks Lassa virus binding to or entry into cells | 300,000 tested, 1.2% active | AID 540256 | Potency, µM (top dose mostly 37.9 µM), for the others: at the top dose activity change, negative = inhibition, usual class: inhibitors | Lassa virus pseudotype entry inhibition, cell reporter; calls by dose curve; tested in HEK293 cells; note: potency is the fitted concentration of half-maximal effect; % is set by controls: 0 for no effect and ±100 for the full control effect; nearly all actives have a fitted effect of over 50% in size
MARV entry inh – blocks Marburg virus binding to or entry into cells | Marburg virus pseudotyped entry inhibition, cell reporter | Potency, µM (series often up to 37.8 µM), without a hit: top-dose activity change, negative = inhibition, usual class: inhibitors | 300,000 tested, 1.8% active; calls by dose curve; tested in HEK293 cells; note: potency is the fitted concentration of half-maximal effect; % is set by controls: 0 for no effect and ±100 for the full control effect
SARS PLP yeast – SARS-CoV PLP inhibition in yeast; S. cerevisiae expressing SARS-CoV PLpro, growth rescue; Potency, µM (doses to about 32.9 µM), inactives show at the top dose activity, positive = growth rescue, actives largely listed as activators; 330,000 tested, 0.19% active; calls by dose curve; note: potency is the fitted concentration of half-maximal effect; 0% is about no effect; nearly all actives have a fitted effect of over 55% in size
HCV inh – inhibitors of hepatitis C virus infection | Huh7.5.1 HCVcc-Cre infection, luciferase reporter, 44 h | Potency, µM (titrated, usually from 41.8 µM), without a hit: at the top dose activity change, negative = inhibition, usual class: inhibitors | 340,000 tested, 3.4% active | AID 651820; active = well fitted inhibition curve with a large enough effect; inconclusive = small, poorly fitted or top-dose-only effect, or another doubt; inactive = no such curve, though single readings can be large or run the other way; note: potency is the fitted concentration of half-maximal effect; % is set by controls: 0 for no effect and ±100 for the full control effect
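Seed cells (1,000/well) for 4 h; treat with compound and infect with HCVcc-Cre, moi about 0.5. Incubate 44 h, then detect luciferase activity.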
HCMV inh – inhibitors of human cytomegalovirus. HFF cells, HCMV-luciferase reporter, 72 h; stronger effect = lower value. activity change, negative = inhibition, % at 57.5 µM. AID 1259415. 410,000 tested, 4.5% active; in the data active = activity change below about -60%; inconclusive = no clear call, values can overlap the other calls; inactive = above about -39%; note: % is set by controls: 0 for no effect and ±100 for the full control effect
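Screen run at 2 compound doses on HFFs infected with reporter HCMV, MOI 1 PFU/cell. Luciferase activity from cell lysates at 72 h post infection gave inhibition relative to buffer-only and Salinomycin wells.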
FMDV inh – blocks foot and mouth disease virus; FMDV antiviral cell-based qHTS; Potency, µM (top dose mostly 57.9 µM), without a hit: at the top dose activity change, negative = inhibition, usual class: inhibitors; 410,000 tested, 1.2% active; calls by dose curve; tested in HEK293T cells; note: read-out not given here; potency is the fitted concentration of half-maximal effect; % is set by controls: 0 for no effect and ±100 for the full control effect; nearly all actives have a fitted effect of over 45% in size
Active calls of the source: *; ? = inconclusive; · = no result shown; [ ] = another dose, or the depositor's remark.

SMILES	Lassa entry inh	MARV entry inh	SARS PLP yeast	HCV inh	HCMV inh	FMDV inh
COc1ccc(Nc2cc(C(=O)NCCCN(C)C3CCCCC3)c3ccccc3n2)c(OC)c1	?	?	·	·	-32	0%
Cc1cccc(CN2C(=O)NC(c3ccccc3)(c3ccccc3)C2=O)c1	?	?	-6%	-13%	-69*	-25%
Cc1nc(NC(=O)c2cc3c(s2)CCCCC3)sc1C(=O)N(C)C	-23%	17%	-1%	11µM*	1	58%
COc1ccccc1N(C)c1cc2c(c3c1ccn3C)C1CCC2C1 (centres undefined)	·	?	·	·	-89*	-10%
N/C(CCCN1CCCCC1)=N\O	·	4%	·	·	·	·
Nc1ncnc2c1ncn2CCc1ccccc1	2%[46.1 µM]	?	1%	1%	?	9%
CC1CC1C(=O)Nc1cc(S(=O)(=O)N2CCOCC2)ccc1N1CCCC1 (centres undefined)	-4%	-1%[46.1 µM]	0%	10µM*	?	-7%
Cc1ccc(NS(=O)(=O)c2ccc3c(c2)CC(=O)N3)c(C)c1	·	·	4%	9%	-33	-20%
CCOC(=O)C1CCN(Cc2cc(=O)n3c(-c4ccccc4)csc3n2)CC1	-1%	19%[46.1 µM]	-2%	11%	-16	-18%
Cc1ccccc1CNC(=O)Nc1ccc2c(c1)N(C)C(=O)c1ccccc1S2	-30%[46.1 µM]	4%[46.1 µM]	·	·	-97*	?
N=c1c2c(-c3ccccc3)c(-c3ccccc3)n(Cc3ccco3)c2ncn1CCCN1CCOCC1	-8%	7.1µM*	0%	7.1µM*	-98*	-14%
Cc1ccc(CNC(=O)c2c3c(nc4ccccc24)C(=O)N(C2CCCCC2)C3)cc1	?	·	·	·	15	-19%
Cc1cc(/C=C\c2nc(O)c([N+](=O)[O-])c(=O)[nH]2)c(C)n1-c1ccccc1	0%	9%[46.1 µM]	0%	-1%	-14	2%
CC(=O)c1ccc(N2CCN(CC(O)COC(c3ccccc3)c3ccccc3)CC2)cc1 (centres undefined)	0%[46.1 µM]	?	4%	4µM*	12	-19%
NNc1nnc2c3cc(F)ccc3n(CCc3ccccc3)c2n1	?	10µM*	0%	?	-94*	-10%
CCOc1ccc2nc(Cl)c(C3CC(c4ccc(C)cc4)=NN3C(=O)CCCC(=O)O)cc2c1 (centres undefined)	-18%[46.1 µM]	-11%[46.1 µM]	·	·	10	0%
O=C(CSc1nnc(Nc2ccccc2F)s1)Nc1cccc(S(=O)(=O)N2CCCCC2)c1	?	?	1%	13µM*	9	?
CN(C)CCCNC(=O)C[C@H]1C[C@H](C(=O)N2CCOCC2)[C@@]2(CCC3CCCC3)c3[nH]c4cc(-c5ccco5)ccc4c3CCN2C1=O	·	·	-5%	7.9µM*	?	-25%
CCCC1=C(C(=O)OCC)C(/C=C/c2ccccc2)n2ncnc2N1 (centres undefined)	-19%	9.2µM*	4%	?	70	-27%
COc1ccc2c(CNCCc3ccccc3OC)c(C(=O)O)n(Cc3ccc(F)cc3Cl)c2c1	-12%[46.1 µM]	·	·	·	-108*	-5%
Cc1ccc(S(=O)(=O)N(CC(=O)N/N=C/c2ccco2)c2cc(Cl)cc(Cl)c2)cc1	?	16µM*	-5%	-15%	?	2%
CC(=O)c1ccc(N2CCN(Cc3cc(=O)n4c(-c5ccccc5)csc4n3)CC2)cc1	?	-24%[46.1 µM]	·	13µM*	10	-25%
CC(=O)Nc1ccc(NC(=O)C(Cc2ccccc2)NS(=O)(=O)c2ccc3c(c2)oc(=O)n3C)cc1 (centres undefined)	-6%[46.1 µM]	17%[46.1 µM]	·	·	8	-10%
Nc1nc(NCc2ccccc2)nc(-c2ccccc2)n1	-7%	6%	-6%	10µM*	106	·
S=C1SCN(Cc2cccnc2)CN1Cc1ccccc1	0%	?	-9%	?	-94*	-15%
SMILES	Lassa entry inh	MARV entry inh	SARS PLP yeast	HCV inh	HCMV inh	FMDV inh
N/C(=N\OC(=O)c1ccc(Cl)c(Cl)c1)c1ccccn1	?	?	-9%	17%	114	-53%
OC1C=C2CCN3Cc4cc5c(cc4C(C1O)C23)OCO5 (centres undefined)	·	·	·	·	·	-11%
Nc1nc(NCc2ccco2)nc(N2CCCCC2)c1[N+](=O)[O-]	1%	10µM*	-9%	-5%	24	-22%
O=C(CSc1nnnn1C1CCCC1)Nc1cccc(NC(=O)c2ccco2)c1	4%	-21%	0%	-12%	-70*	·
COc1cc(C)c(Br)cc1S(=O)(=O)NCc1ccncc1	?	?	0%	?	-76*	23%
CCN(C(=O)c1ccc(N2CC3CC(C2)c2cccc(=O)n2C3)c(NC(=O)c2ccncc2)c1)c1cccc(C)c1 (centres undefined)	·	·	3%	15%	-75*	-10%
O=C(Nc1ccc(F)cc1)c1cc(S(=O)(=O)N2CCCCC2)cs1	?	?	-2%	?	-84*	?
Cc1cc(Cl)ccc1OCC(=O)N(Cc1ccc(N(C)C)cc1)CC1CCCO1 (centres undefined)	?	?	·	·	-30	?
COc1cccc(-c2nc(CS(=O)(=O)CC(=O)NCc3cccc(Cl)c3)c(C)o2)c1	2%[46.1 µM]	-19%[46.1 µM]	·	·	-4	-6%
Cc1[nH]n(-c2ncc(-c3ccccc3)s2)c(=O)c1C(c1ccc(Br)cc1)C(C#N)C#N (centres undefined)	8%	22%	-4%	8%	90	28µM*
Cc1ccccc1CNC(=O)c1cccc(NC(=O)N2CCSc3ncccc32)c1	-4%[46.1 µM]	·	·	·	0	?
CCOC(=O)C1CCCN(S(=O)(=O)c2cc(-c3onc(C)c3C)ccc2OC)C1 (centres undefined)	?	·	·	·	-7	0%
CCOC(=O)c1c(NC(=O)COC(=O)c2cccnc2OCC)sc(C(=O)N(CC)CC)c1C	?	?	0%	?	21	16µM*
COC(=O)C1=C(c2cccc3c2S(=O)(=O)c2ccccc2-3)C[C@@H]2CC[C@H]1N2C(=O)N1CCc2cc(OC)c(OC)cc2C1	·	·	1%	10µM*	-15	-30%
C[N+]1=C(/C=N/O)CCCC1	·	2%	·	·	·	·
O=C(/C=C/c1ccccc1)N1CCN(Cc2cc(=O)n3nc(-c4ccccc4)sc3n2)CC1	12%[46.1 µM]	·	·	·	?	-13%
COc1ccc(CN=C(N)N=C(N)N)cc1Cl	?	-17%[14.2 µM]	-3%	?	?	-8%
CCOC(=O)C1CCCN(C(=O)c2cnn(-c3ncc4c(n3)-c3ccccc3CC4)c2C)C1 (centres undefined)	·	·	·	·	·	16%
COc1ccc2c(c1)[nH]c1c(C)nccc12	·	·	·	?	-95*	?
O=C1CC(c2cccc(Cl)c2Cl)c2cc3c(cc2N1)OCCO3 (centres undefined)	-6%[46.1 µM]	?	·	·	-29	?
COc1cc(OC)cc(C(=O)Nc2nc(-c3nnn(-c4ccc(F)c(Cl)c4)c3C)ns2)c1	-11%[46.1 µM]	·	·	·	-94*	-25%
